Data from PubChem BioAssay (NCI).
This is part of a sample that, as a whole, favours compounds with a hit. Of some 83,000 tested, about 20% had one in any assay.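 For each line, cells grew in 96-well plates with the test compound present at a single concentration for 48 hours.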 Unmarked numbers belong to inactive results. The source made the active and inactive calls. The calls were made as follows: active = growth percent below 10; inactive = the rest.

Columns and labels:
Experiment in all cases: NCI-60 one-dose screen, 48 h (100 = growth as untreated, 0 = no growth, -100 = all killed)
Conditions in all cases: 10 µM unless noted
[1] = system: NCI-H23 lung
[2] = system: NCI-H226 lung
[3] = system: NCI-H322M lung
[4] = system: HOP-62 NSCLC
[5] = system: NCI-H460 lung
[6] = system: HOP-92 NSCLC
[7] = system: NCI-H522 lung
[8] = system: A549/ATCC NSCLC
[9] = system: 786-0 renal
[10] = system: COLO 205 colon
[11] = system: DU-145 prostate
[12] = system: K-562 leukemia
[13] = system: MALME-3M melanoma
[14] = system: MDA-MB-231 breast
[15] = system: RXF 393 renal
[16] = system: SF-268 CNS
[17] = system: SF-295 CNS
[18] = system: SF-539 CNS
[19] = system: UACC-257 melanoma
[20] = system: M14 melanoma

Row | Structure (SMILES) | growth [1] | growth [2] | growth [3] | growth [4] | growth [5] | growth [6] | growth [7] | growth [8] | growth [9] | growth [10] | growth [11] | growth [12] | growth [13] | growth [14] | growth [15] | growth [16] | growth [17] | growth [18] | growth [19] | growth [20]
1 | COc1cc(C(=O)/C=C/c2c(-c3cccs3)nc3ccccn23)cc(OC)c1OC | 14.1% | 24.8% | -2.37% (active) | 16.3% | -48.1% (active) | -1.12% (active) | 1.24% (active) | 13.7% | 0.465% (active) | 2.79% (active) | 3.29% (active) | 25.7% | 33.9% | 24.7% | 2.35% (active) | 21% | -29.7% (active) | -27% (active) | 29.9% | 11.7%
2 | CCOC(=O)c1c2c(n3c1NCC3)-c1ccccc1C2=O | 99% | 99.6% | 105% | 102% | 107% | 84% | 36.2% | 101% | 94.3% | 110% | 100% | 87.3% | 89.9% | 107% | 102% | 99.6% | 96% | 93.7% | 95.7% | 104%
3 | O=C1/C(=C/c2ccccc2[N+](=O)[O-])COc2ccc(O)cc21 | 18.8% | 66.4% | 60.9% | 29.1% | 29% | 40% | -40.8% (active) | 54.1% | -41.3% (active) | -32.6% (active) | 18.1% | 14.8% | -56.9% (active) | -16.2% (active) | -9.95% (active) | 58.8% | 81.1% | -49.9% (active) | 0.865% (active) | -10.9% (active)
4 | COc1cc(-c2nc3ccc(C)cc3[nH]2)ccc1OCC(=O)N=Nc1c(O)[nH]c2ccc(Cl)cc12 | 23.2% | 86.8% | 36.9% | 18.3% | -56.1% (active) | 2.42% (active) | 20.6% | 29.7% | -82.5% (active) | -15.9% (active) | 22.9% | -39.3% (active) | -26.9% (active) | -61.6% (active) | -40.7% (active) | 31.4% | -7.5% (active) | -80% (active) | 39.4% | 3.17% (active)
5 | Cc1cc(N2CCN(C)CC2)nc(NCc2cc(Nc3ccnc4cc(Cl)ccc34)ccc2F)n1 | 25.4% | 40.1% | 8.43% (active) | -14.2% (active) | -54.3% (active) | 5.13% (active) | -8.53% (active) | -17% (active) | -26.9% (active) | -61.6% (active) | 10.5% | 2.5% (active) | -76.6% (active) | -56.5% (active) | -70.9% (active) | 8.21% (active) | -70.1% (active) | -83.4% (active) | -73.5% (active) | -65% (active)
6 | O=C(CSc1nc2ccc([N+](=O)[O-])cc2[nH]1)Nc1cccc([N+](=O)[O-])c1 | 24.8% | 36.5% | 83.5% | 95.6% | 47.5% | -14.2% (active) | 19.8% | 58% | 61.6% | 52.5% | 67% | 36.5% | 30.5% | 73.7% | 60.5% | 64.6% | 43.8% | 66.6% | 42.7% | 57.1%
7 | CCOC(=O)/C=C/c1c(C)[nH]c(=O)[nH]c1=O | 81.2% | 98.6% | 136% | 93.7% | 51.7% | 114% | 59.6% | 97.2% | 114% | 92.6% | 21% | 101% | 172% | 93.1% | 89.3% | 96% | 76.5% | 98.9% | 109% | 97.5%
8 | O=C(O)C1CN(c2cccc(Cl)c2)N(c2cccc(Cl)c2)C1=O (stereo not given) | 89.8% | 92.8% | 83.9% | 88% | 102% | 101% | 87.1% | 105% | 96.5% | 94.5% | 96.2% | 101% | 70.8% | 85.1% | 94.9% | 81.7% | 95.6% | 100% | 99.3% | 87.8%
9 | N#C/C(=C\c1ccc(Br)cc1)c1cc2ccccc2[nH]1 | 92.1% | 92.7% | 91.6% | 86.3% | 96.1% | 70.4% | 85% | 101% | 93.3% | 105% | 104% | 86.4% | 99.3% | 79.5% | 115% | 102% | 95.6% | 93.3% | 100% | 101%
10 | C#CC#CC#CC#CC#CC#CC#CC#CC[C@H]1OC[C@H](COC(=O)O[C@@H](C(=O)O[C@H]2C[C@@]3(O)[C@@H](OC(=O)c4ccccc4)[C@@H]4[C@]5(OC(C)=O)CO[C@@H]5C[C@H](O)[C@@]4(C)C(=O)[C@H](OC(C)=O)C(=C2C)C3(C)C)[C@@H](NC(=O)c2ccccc2)c2ccccc2)O1 | 45.8% | 54.5% | 53.6% | 68.9% | 18.8% | 57.7% | 63.5% | 49.6% | 83.5% | 19.3% | 45.3% | 22.2% | 56.7% | 62.5% | 43% | 61.7% | 44.6% | 39.8% | 70.9% | 27.5%
11 | O=C(Cn1nnc2ccccc21)N/N=C/c1ccccc1F | 105% | 85.8% | 93.6% | 102% | 104% | 103% | 84.9% | 89.2% | 97.5% | 113% | 107% | 94.3% | 102% | 91.1% | 101% | 93.9% | 111% | 102% | 93% | 108%
12 | CCOC(=O)n1cc(-c2nonc2-c2cn(C)c3ccccc23)c2ccccc21 | 55% | 75.4% | 44% | 34.5% | 14.5% | 54.4% | 18.4% | 40.1% | 48% | 24.3% | 57.2% | 11.2% | 41% | 46% | 63.5% | 54% | 27.8% | 21.9% | 68.9% | 21.5%
13 | Cc1ccc(-c2nc(C#N)c(S(=O)(=O)NCCO)o2)cc1 | 82.3% | 86.6% | 92% | 90.4% | 88.6% | 66.1% | -4.75% (active) | 90% | 61.3% | 43.1% | 90% | 29.8% | 75.5% | 75.6% | 56.6% | 87.4% | 101% | 46.6% | 71.4% | 32.5%
14 | O=C(OC[C@@H]1CO1)c1cccc2c(=O)c3ccccc3[nH]c12 | -58.5% (active) | -24.6% (active) | -13% (active) | -26% (active) | -21.8% (active) | -25.5% (active) | -49.9% (active) | -20% (active) | -8.54% (active) | -37.3% (active) | -20.8% (active) | 4.46% (active) | -89.9% (active) | -28.1% (active) | -56.9% (active) | -31.3% (active) | -8.88% (active) | -38.6% (active) | -30.8% (active) | -65.8% (active)
15 | CN(Cc1cnc2nc(N)nc(N)c2n1)c1c(Cl)cc(C(=O)NC(CCC(=O)O)C(=O)O)cc1Cl (stereo not given) | 25.8% | 67.5% | 31.2% | 23.8% | 20.2% | 15.4% | 24.5% | 15.6% | 12.7% | 53% | 23.8% | 21.6% | 68.5% | 68% | 30.9% | 28.4% | 2.98% (active) | 21.4% | 33.8% | 21.3%
